Sampled rows, rich in hits. Any-hit rate of the full collection: about 0.99%.
TRPML1 agonist: activates the human TRPML1 channel. 0.12% of 410,000 active. TRPML1-expressing cells, Ca2+ dye fluorescence, FDSS. Q9GZU1. activation, % (concentration not given with the values); in the data active means activation above about 50%; inconclusive means mostly about 30% to 49%; further: 0% is about no effect
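Cells: TRPML1-DL, 1X Tet inducer, ~16 h at 37 degrees C/5% CO2. Dye: ABD Ca8 no-wash + quencher, 45-90 min RT. Read: 10 s baseline, compound add, 110 s agonist phase; 54-4 EC80 (4uM final), 110 s antagonist phase.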
TRPV1 PAM: enhances activation of the human vanilloid receptor TRPV1. Q8NER1. TRPV1-expressing cells, Fluo-8 calcium influx, capsaicin EC20 potentiation. potentiation, % at 8.33 µM. 0.02% of 320,000 active. AID 540277; in the data active means potentiation above about 80%; inconclusive means between about 30% and that limit; further: 0% is about no effect
Target sequence (Q8NER1 whole entry, looked up): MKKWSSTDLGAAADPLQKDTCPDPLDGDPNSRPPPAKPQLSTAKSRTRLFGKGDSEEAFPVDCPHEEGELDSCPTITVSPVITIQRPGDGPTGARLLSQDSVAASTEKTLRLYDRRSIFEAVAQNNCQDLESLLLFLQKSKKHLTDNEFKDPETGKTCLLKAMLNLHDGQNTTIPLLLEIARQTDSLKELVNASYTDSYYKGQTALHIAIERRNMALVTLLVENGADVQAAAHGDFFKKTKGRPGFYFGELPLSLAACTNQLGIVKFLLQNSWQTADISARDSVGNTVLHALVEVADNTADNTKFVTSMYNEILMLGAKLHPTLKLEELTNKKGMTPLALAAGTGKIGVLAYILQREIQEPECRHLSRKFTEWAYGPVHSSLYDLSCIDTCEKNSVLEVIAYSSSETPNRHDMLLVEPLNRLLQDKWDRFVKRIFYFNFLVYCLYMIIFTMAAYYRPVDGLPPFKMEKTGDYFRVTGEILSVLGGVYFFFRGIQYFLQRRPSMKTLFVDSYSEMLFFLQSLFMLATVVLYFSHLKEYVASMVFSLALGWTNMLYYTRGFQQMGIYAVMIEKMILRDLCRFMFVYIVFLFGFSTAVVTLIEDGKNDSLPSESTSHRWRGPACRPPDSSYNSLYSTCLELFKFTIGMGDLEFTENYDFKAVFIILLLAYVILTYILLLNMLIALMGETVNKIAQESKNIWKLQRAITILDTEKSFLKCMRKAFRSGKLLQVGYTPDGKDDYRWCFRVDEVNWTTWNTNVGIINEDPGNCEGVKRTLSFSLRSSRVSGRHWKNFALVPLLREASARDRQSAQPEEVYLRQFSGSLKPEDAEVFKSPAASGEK
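Cells expressing TRPV1 were dye-loaded with Fluo-8 and read kinetically: 10 s baseline, 3 min after compound (agonist portion), then 2 min after EC20 capsaicin (allosteric enhancer portion). Calcium-bound dye fluorescence at 480/520 nm.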
TRHR enhancer-1: TRH receptor (human) allosteric enhancement; TRHR cells, fluo-8 calcium fluorescence, EC20 TRH enhancement; enhancement, % at 2 µM; 0.66% of 360,000 active; in the data active means enhancement above about 30%; further: 0% is about no effect
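Enhancer read-out: after compound pinning and an initial kinetic agonist-mode read, an EC20 of TRH (10 nM final) was injected and fluo-8 calcium signal (Ex 480/Em 530) followed at 1 s/cycle for 100 cycles in TRHR-expressing cells.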
TRHR agonist-1: agonists of human TRH receptor | P34981 | TRHR cells, calcium flux fluo-8, FDSS agonist mode | activation, % at 2 µM | 0.18% of 360,000 active | AID 493084; in the data active means activation above about 30%; further: 0% is about no effect
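Fluo-8-loaded TRHR cells; 10 s baseline, compound added, kinetic Ca2+ fluorescence read 1/s, agonist mode.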
TRPML1 blocker: blocks the human TRPML1 channel | activity change, negative = inhibition, % (test concentration not listed) | TRPML1-inducible cells, Ca2+ dye fluorescence, FDSS; hits give low values; inhibition of EC80 agonist-evoked calcium signal | 0.02% of 390,000 active; in the data active means activity change below about -50%; inconclusive means between about -30% and that limit;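 further: stimulus is agonist 54-4 at its EC80 concentration; on the % scale 0 is the no-effect control and ±100 the full control effect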
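TRPML1-DL cells, Tet-induced overnight (~16 h, 37 °C) at 1,500 cells/well, were loaded with Ca8 no-wash dye plus quencher for 45-90 min at room temperature. Compounds were pinned during FDSS kinetic reading; agonist 54-4 at EC80 (4 uM final) then added.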
TRPV1 agonist: human TRPV1 agonism | Q8NER1 | AID 540275 | 0.19% of 320,000 active | TRPV1-expressing cells, Fluo-8 calcium influx, agonist mode | activation, % at 8.33 µM; in the data active means activation above about 80%; inconclusive means between about 30% and that limit; further: 0% is about no effect
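Cells expressing TRPV1 were dye-loaded with Fluo-8 and read kinetically: 10 s baseline, 3 min after compound (agonist portion), then 2 min after EC20 capsaicin (allosteric enhancer portion). Calcium-bound dye fluorescence at 480/520 nm.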
TRHR enhancer-2: human TRH receptor allosteric enhancement confirmation; shares compounds with TRHR enhancer-1; TRH receptor cell assay, enhancer confirmation qHTS; activity change, negative = inhibition, % at 46.1 µM; 970 tested, under 10 active;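 further: compound effect scored on response to added TRH at EC20 of 10 nM; 0% is about no effect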
TRHR agonist-2: human TRH receptor agonism confirmation; shares compounds with TRHR enhancer-1; TRHR-expressing cells, agonist activation read-out; Potency, µM (top dose mostly 46.1 µM), inactives show at the highest dose activation, hits mostly activators; 8% of 970 active; AID 493078; further: potency means the concentration at half of the fitted maximal effect; 0% is about no effect; nearly all actives have a fitted effect of over 75% in size
Numbers without * were called inactive; ? = inconclusive; · = no result shown. Unless noted, the call rests on the fitted dose curve; in most records, active means well fitted curve in the direction sought with a large enough effect; inconclusive means small, poorly fitted or top-dose-only effect, or another doubt; inactive means no such curve, though single readings can be large; an effect the other way counts as inactive or inconclusive.

SMILES	TRPML1 agonist	TRPV1 PAM	TRHR enhancer-1	TRHR agonist-1	TRPML1 blocker	TRPV1 agonist	TRHR enhancer-2	TRHR agonist-2
Cc1cccc(C(=O)N2CCN=C2SCc2ccc([N+](=O)[O-])cc2)c1	-1	23	1	0	38	3	·	·
Cn1c(=O)[nH]c(=O)c2c1nc(NCc1ccccc1)n2Cc1ccc(F)cc1	0	5	48*	-1	-15	0	5	1%
CCOC(=O)/C=C1\CN(Cc2ccc(OC)cc2)S(=O)(=O)c2ccc(C(F)(F)F)cc21	0	·	·	·	·	·	·	·
CCOc1ccc(/C=C/C(=O)Nc2ccc(C(N)=O)cc2)cc1OC	-1	-4	3	1	-10	?	·	·
CCCCC(=O)N(c1ccc(C(=O)O)cc1)c1nc(-c2ccc(Cl)cc2)c(CC)s1	0	9	63*	0	-12	2	-17	?
CCOC(=O)CC1C(=O)NCCN1C(=O)c1ccc(C)cc1 (configuration not stated)	2	6	3	0	9	-1	·	·
COc1cc2oc(=O)c(CC(=O)N3CCCCC3)c(C)c2cc1Cl	0	·	4	0	-19	·	·	·
Cc1ccc(CNC(=O)c2cn(C)c3ccc(S(=O)(=O)N(C)C4CCCCC4)cc3c2=O)cc1	0	·	0	0	-5	·	·	·
COc1ccc(C(=O)C[n+]2ccccc2Cl)cc1	-1	·	·	·	·	·	·	·
CCCCN(CC)CCCNC(=O)CCN1N=C(c2ccc(OC)cc2)CCC1=O	0	·	-1	0	9	·	·	·
Cc1ccccc1OCC(O)CN1CCN(c2ccc(Cl)cc2)CC1 (configuration not stated)	2	4	51*	1	5	-3	4	0%
Cn1nnnc1SCC(=O)NNC(=O)c1ccc(F)cc1	0	6	44*	1	21	-4	-6	-1%
CC(C)=CCc1c(O)ccc(C(=O)Cc2ccccc2)c1O	11	0	67*	2	0	11	0	?
CN(C)c1ccc(/C=C/c2ccnc3ccc(F)cc23)cc1	24	·	·	·	·	·	·	·
N#Cc1cc(-c2ccccc2)nc(NN)n1	1	-3	48*	0	0	-2	-16	-1%
Cc1ccc(-c2cc(C(=O)Oc3ccc(C#N)cc3)no2)cc1	0	·	20	0	-3	·	·	·
CC(=O)Oc1ccc(-c2cccc(C(=O)NCCO)c2)cc1	-1	-10	43*	0	-5	1	-2	-1%
COc1cccc(C(=O)Nc2ccc3ccccc3c2)c1	-1	-2	-7	-2	4	22	·	·
COc1cc2ncnc(NCc3ccco3)c2cc1OC	0	7	75*	-2	-16	-4	-6	4%
Cc1cccc(NC(=O)COc2ccc(Br)cc2/C=N/O)c1	0	4	43*	-1	-5	-5	-7	2%
COc1ccc(C(C[N+](=O)[O-])c2c(-c3ccccc3)cc3ccccn23)cc1 (configuration not stated)	3	6	54*	0	-9	-4	-1	4%
O=C(CSC(=S)N1CCCCC1)N1N=CCC1c1ccccc1 (configuration not stated)	0	-27	53*	0	-1	3	4	1%
Cc1ccc(/C=C/c2nc3ccccc3[nH]2)o1	1	-21	46*	1	14	18	?	8%
O=C(CCl)c1ccc2c(c1)CCCC2	1	·	·	·	·	·	·	·
COc1cc(O)c(C(CC(=O)N2CCCC2)c2cc(OC)c(OC)c(OC)c2)c(OC)c1 (configuration not stated)	2	16	49*	-1	-2	-1	-3	7%
SMILES	TRPML1 agonist	TRPV1 PAM	TRHR enhancer-1	TRHR agonist-1	TRPML1 blocker	TRPV1 agonist	TRHR enhancer-2	TRHR agonist-2
Cc1cc(NC(=O)CCN2C(=O)c3ccccc3C2=O)no1	-1	1	56*	-1	35	-1	0	-1%
CC(C)(C)C(=O)Nc1ccc2c(c1)C(=O)C(=O)c1ccccc1-2	2	·	·	·	·	·	·	·
Cc1ccccc1NC(=O)c1ccc(S(=O)(=O)N(C)C)cc1	-1	25	45*	-1	9	1	-4	-1%
O=Cc1c(NCc2ccco2)nc2ccccn2c1=O	0	11	46*	0	1	4	-7	4%
COc1ccc2cc3cc(C(=O)NCc4ccco4)oc3nc2c1	0	10	-2	0	7	1	·	·
COc1ccc(S(=O)(=O)N2CCCCC2C(=O)O)cc1 (configuration not stated)	0	-5	-9	-1	-8	0	·	·
Cc1ncoc1C(=O)N1CCCC(CCC(=O)NCc2ccccc2F)C1 (configuration not stated)	0	9	45*	0	-2	0	-7	1%
Cc1nc(-c2ccc(Cl)cc2)sc1CCNC(=O)C(=O)Nc1ccc2c(c1)OCCO2	1	·	0	1	-9	·	·	·
CCOc1cc2c(cc1OCC)C(c1ccc(OC)cc1)N(c1ccccc1)C(=O)C2 (configuration not stated)	1	-2	7	0	-7	7	·	·
CCCCN1CC[C@H]2C=CC[C@@H](C(=O)NC3CCCCC3)[C@H]2C1=O	-1	·	·	·	·	·	·	·
Cc1cc2c(s1)c1cnn(Cc3c(F)ccc(Cl)c3F)c(=O)c1n2C	·	·	4	0	·	·	·	·
COCCN(Cc1cn(C)nc1-c1ccc(Oc2ccccc2)cc1)C(C)C	0	-1	2	0	-4	3	·	·
O=C(Nc1ccc2c(c1)CCC2)c1cc(F)cc(F)c1	1	-3	-4	-1	-11	?	·	·
CCC(=O)Nc1ccc(NC(=O)c2ccc3c(c2)OCO3)cc1	1	4	3	1	-5	-1	·	·
CN(C)CCCNC1=CC(=O)CC(c2ccccc2)C1 (configuration not stated)	0	?	56*	0	11	0	12	-1%

Bioassay records deposited in PubChem by National Center for Advancing Translational Sciences (NCATS).
